Shown are actives, neighbours in structure and some others; about 2.7% of the full set was active somewhere.
IP6K1 inhibitor = Primary qHTS assay for small molecule inhibitors of Inositol hexaphosphate kinase 1 (IP6K1); Inositol hexakisphosphate kinase 1 (Homo sapiens), Q92551; IP6K1 kinase, ADP-Glo luminescence, 2 h; stronger effect = lower value; activity change, % (series mostly up to about 58 µM); actives 0.81% (n = 140,000); in the data active means activity change below about -25%; further: on the % scale 0 is the no-effect control and ±100 the full control effect
Target sequence (Q92551 whole entry, looked up): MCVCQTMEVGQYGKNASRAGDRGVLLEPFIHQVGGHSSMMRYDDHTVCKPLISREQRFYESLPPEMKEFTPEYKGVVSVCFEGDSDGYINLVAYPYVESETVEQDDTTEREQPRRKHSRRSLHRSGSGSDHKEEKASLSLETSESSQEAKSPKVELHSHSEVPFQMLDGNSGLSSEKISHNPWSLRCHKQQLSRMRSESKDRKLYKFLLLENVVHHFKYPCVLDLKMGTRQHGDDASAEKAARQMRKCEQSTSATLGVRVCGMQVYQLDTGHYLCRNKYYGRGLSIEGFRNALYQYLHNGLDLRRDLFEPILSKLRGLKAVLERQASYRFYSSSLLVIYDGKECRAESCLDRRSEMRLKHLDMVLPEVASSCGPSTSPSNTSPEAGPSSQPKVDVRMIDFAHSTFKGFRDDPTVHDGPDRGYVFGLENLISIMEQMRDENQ
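ADP-Glo luminescence measures ADP made by human IP6K1 during a 2 h RT reaction with ATP/IP6 (mix at 1.3 mM/130 uM); top library doses 57.5 and 19.1 uM final.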
KDM5B inh = Primary screen for KDM5B Histone Demethylases FDH-coupled qHTS | KDM5B demethylase, FDH-coupled NADH fluorescence (FDH is formaldehyde dehydrogenase) | Potency, µM (titrated, usually from 57.7 µM), usual class: inhibitors | actives 2.6% (n = 220,000); active means well fitted inhibition curve with a large enough effect; inconclusive means small, poorly fitted or top-dose-only effect; inactive means no such curve, though single readings can be large or run the other way; further: potency means the concentration at half of the fitted maximal effect; 0% is about no effect; nearly all actives have a fitted effect of over 70% in size
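qHTS format, multiple compound concentrations. Buffer 50 mM HEPES pH 7.5/0.01% Tween-20; 200 nM KDM5BΔAP final; 10 min compound preincubation; substrate-mix levels 12.5 µM peptide, 25 µM α-KG, 0.25 mM NAD⁺; 30 min RT; ΔRFU.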
* marks the source's active call; other numbers are inactive results; i = inactive; ? = inconclusive; nt = not tested or not shown; ! = a repeat was not active.

SMILES | IP6K1 inhibitor | KDM5B inh
O=C1CC(C(=O)Nc2ccc3c(c2)OCCO3)N=C(Nc2ccc(F)cc2)N1 (stereo not given) | nt | i
O=C(NCc1ccc(Cl)cc1)c1cc2n(n1)CC(c1ccc3c(c1)OCO3)OC2 (stereo not given) | -2 | 28µM*
C/C(=N/Nc1ccc(S(N)(=O)=O)cc1[N+](=O)[O-])c1ccc(Cl)cc1 | nt | i
O=C(NCc1ncc(-c2ccccc2)o1)C1CCCCC1 | nt | i
O=C(NCc1ccco1)[C@@H]1Cc2nc[nH]c2CN1Cc1ccc(Cl)cc1 | 9 | ?
Cc1nn(CC(=O)NCCN2CCCCCC2)c(=O)c2nc(-c3ccccc3)sc12 | 24 | 20µM*
CCc1noc(-c2nc(-c3ccccc3F)no2)n1 | -20 | i
CCCc1nc(C(=O)NC2CCCc3nc(N(C)C)ncc32)cs1 (stereo not given) | -12 | 25µM*
Cc1cccc(/C=N/NC(=O)c2ccc(-c3ccccc3)cc2)c1 | nt | i
O=C(CSc1nnc(-c2ccc(Cl)cc2)o1)c1ccc([N+](=O)[O-])cc1 | 5 | i
Cc1ccc(Cn2c(-n3nc(C)c(C)c3C)nc3c2c(=O)n(CC(N)=O)c(=O)n3C)cc1 | nt | i
Cc1cc(C)cc(NC(=O)CCn2cnc3c2c(=O)n(C)c(=O)n3C)c1 | nt | i
O=C(c1ccc2nc[nH]c2c1)N1CCCC2(C1)Nc1cccnc1NC2=NC1CCCC1 (stereo not given) | -8 | 28µM*
FC(F)(F)c1cccc(-c2noc(-c3ccc(Br)cc3)n2)c1 | nt | i
COc1ccc(-c2nc3c(c(=O)[nH]2)CCN(C(=O)Cc2ccsc2)C3)cc1 | 6 | ?
COc1cccc(CNC(=O)c2ccc3nnc(-c4ccc(F)cc4)n3c2)c1 | 8 | nt
CCOC(=O)N1CCN(Cc2cc(=O)oc3cc(C)c(C)cc23)CC1 | nt | i
COc1ccc(-c2ccc3c(c2)C(=O)N2CCN(C(=O)CC(C)(C)C)C[C@@H]2C(=O)N3)cc1 | 7 | 28µM*
O=C(NC1CC1)c1cc2cccnn2n1 | -1 | 32µM*
Cn1c2c(cc(C(=O)N3CC[C@](C)(O)[C@@H](O)C3)c1=O)CCCC2 | 36 | ?
Cc1cc(C)c(CNC(=O)c2cc(-c3ccccc3)cc3c2OCCN3C)c(=O)[nH]1 | 1 | 32µM*
COc1ccc(NC(=O)N2CCC(N3CC4CC(C3)[C@H]3CCCC(=O)N3C4)CC2)cc1OC (stereo not given in full) | 7 | 25µM*
COc1ccc(Cl)cc1NC(=O)CCc1ncc(-c2ccccc2F)o1 | nt | i
O=C1CCC2(CCCN(c3ncccc3F)C2)CN1Cc1ccncc1 (stereo not given) | 23 | ?
O=C(Nc1cc(S(=O)(=O)N2CCOCC2)ccc1NCC1CCCO1)NC1CCCCC1 (stereo not given) | nt | i
SMILES | IP6K1 inhibitor | KDM5B inh
CSCC[C@@H]1NC(=O)c2cc(NC(=O)c3ccc(-n4cnnn4)cc3)ccc2NC1=O | -4 | i
O=C(Cn1ccc(=O)[nH]c1=O)NC(c1ccc(F)cc1)c1cccs1 (stereo not given) | nt | i
CN1CCC(N[C@H]2[C@H](O)[C@H](O)C[C@@H]2c2ccc(N3CCOCC3)nc2)CC1 | 1 | 32µM*
N#Cc1ccc(Cl)cc1NC(=O)C12CC3CC(CC(Cl)(C3)C1)C2 | nt | i
Cc1cccc(CNc2ncncc2-c2nc(-c3ccccc3)no2)c1 | -1 | ?
Cc1nc2scc(CC(=O)NC(C)C)n2c(=O)c1-c1cc(C)n(-c2ccc(C(C)C)cc2)n1 | 11 | ?
CC(C)CNC(=O)c1cc(-c2ccccc2F)cc2c1OCCN2Cc1cccnc1 | -21 | 32µM*
COCCNC(=O)C[C@@H]1c2nc(-c3ccccc3)sc2C[C@@H]2[C@](C)(CO)[C@H](O)CC[C@]21C | -13 | 28µM*
c1ccc2c(-c3nc4ccncc4[nH]3)c[nH]c2c1 | 14 | 40µM*!
Cc1nc(-c2ccccc2)n(Cc2nc(-c3ccccc3)oc2C)c(=O)c1CCO | -9 | i
COc1cccc(CNC(=O)C2CCN(Cc3ccccc3-c3cccnc3)CC2)c1 | 8 | nt
Cc1nc2ccccc2nc1SCC(=O)NC(C)C | nt | i
Cc1ccc(-c2nn(CC(=O)O)c(=O)c3ccccc23)cc1 | nt | i
O=C(NCC#Cc1cccc(C(F)(F)F)c1)c1ccc(=O)[nH]c1 | nt | i
CC(C)N1CCN(c2ccc3nnc(C4CCC4)n3n2)CC1 | 5 | 28µM*
COc1ccc(-c2cc(N3CCCN(C(=O)c4cccc5[nH]ccc45)CC3)n[nH]2)cc1 | 13 | 28µM*
Cc1ccc(-c2ccc3nnc(CNC(=O)C(C)Oc4ccccc4)n3n2)cc1C (stereo not given) | 6 | ?
COc1ccc(C(=O)N[C@@H]2CCC[C@@H]2C(=O)NCCCn2cccn2)cn1 | 2 | i
COc1ncccc1-c1cccc(COc2ccc3c(cnn3CC[S+](C)(=O)[O-])c2)c1 | -6 | 32µM*
Cc1ccc(-c2nnc([C@H]3CCN(c4ncccn4)C3)o2)cc1 | 23 | 40µM*
N#Cc1cccc(-c2ccnc(N[C@H]3CO[C@H]4[C@@H]3OC[C@@H]4NC(=O)c3ccc4c(c3)OCO4)n2)c1 | -1 | ?
Cc1ccccc1NC(=O)COC(=O)c1cc(C(C)C)nc2ccccc12 | nt | i
Cc1nn(CC(=O)Nc2nc3c(C)cccc3s2)c(=O)c2ccccc12 | nt | i
CN(C)c1ccc(-c2nnc([C@H]3CCN(C4CCC4)C3)o2)cc1 | -3 | 28µM*
CC(=O)NC12CC3CC(C1)CC(C(=O)NCc1cccc(Cl)c1)(C3)C2 | nt | i
SMILES | IP6K1 inhibitor | KDM5B inh
CCCCNC(=O)Cc1csc2nc(C)c(-c3cc(C)n(-c4cccc(C)c4C)n3)c(=O)n12 | -3 | 28µM*
Cc1ccsc1C(=O)N[C@@H]1CN(c2ncccn2)C[C@H]1CN(C)C | 11 | 32µM*
Cc1noc(-c2cccn3c(CNC(=O)Cc4cccc(F)c4)nnc23)n1 | 13 | ?
CN(C)C(=O)c1nc(-c2ccccc2)c2ccccn12 | 21 | i
COCCn1cnc2ccc(-c3ccc(F)cc3)nc2c1=O | -1 | 35µM*
COc1ccc(CC(=O)NC2CCN(c3ccc4nnc(C5CC5)n4n3)CC2)cc1 | 16 | nt
Cn1cc(-c2cc3c(ccn3Cc3ccncc3)c(N3CCOCC3)n2)cn1 | 2 | i
COC(=O)[C@@H]1Cc2c([nH]c3ccccc23)[C@H]2C[C@@H](N3CCCCC3)C[C@@H](c3ccccc3F)N21 | 7 | ?
CC1(C)[C@H]2CC[C@@H](CNC(=O)c3ccc(Cl)nc3)[C@@H]1C2 | 9 | i
O=C(NC1CCN(Cc2cccc(-c3ccc(F)cc3F)c2)CC1)c1cccc(Cl)c1 | 5 | nt
Cc1ccc(-c2nccc3c(=O)cc(-c4cn[nH]c4)oc23)cc1 | -19 | ?
Cc1ccc(S(=O)(=O)N2CCc3nc4cc[nH]n4c(=O)c3C2)cc1C | 6 | 25µM*
Cc1cccc(CNC(=O)Cc2cccc3cccnc23)c1 | nt | i
Cc1cccc(C)c1OCc1cc(=O)n2c(-c3ccccc3)csc2n1 | -11 | i
CC(C)(C)C1CCc2sc(C(=O)NCc3cnc(-c4ccccc4)s3)cc2C1 (stereo not given) | nt | i
COCCN1Cc2nc(-c3ccc(OC)c(F)c3)ccc2OCC1=O | -3 | 40µM*
COCCNC(=O)Cc1csc2nc(C)c(-c3cc(C)n(-c4ccccc4F)n3)c(=O)n12 | 19 | 28µM*
CCOC(=O)COc1ccc2c(=O)c(Oc3ccc(Br)cc3)c(C)oc2c1 | nt | i
CCOc1ccc(CC(=O)NCc2nnc3ccc(-c4ccc(C)cc4)nn23)cc1 | -20 | ?
Cc1cc(NC(=O)c2ccc(Cl)cc2F)n(CCC#N)n1 | nt | i
Cc1noc(-c2ccccc2OC2CCN(S(C)(=O)=O)C2)n1 (stereo not given) | 18 | 22µM*

Screening data as filed in PubChem.
